Sampled rows, rich in hits. Any-hit rate of the full collection: about 0.82%.
eLon inh – E. coli protease La inhibition; inhibition, % at 7.94 µM; 360,000 compounds, 0.42% hits; P0A9M0; purified E. coli Lon protease, fluorescence polarization; in the data active means inhibition above about 13%, passing the limit was not always enough;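 further: 0% = enzyme with probe and DMSO and 100% = no enzyme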
Target sequence (P0A9M0 whole entry, looked up): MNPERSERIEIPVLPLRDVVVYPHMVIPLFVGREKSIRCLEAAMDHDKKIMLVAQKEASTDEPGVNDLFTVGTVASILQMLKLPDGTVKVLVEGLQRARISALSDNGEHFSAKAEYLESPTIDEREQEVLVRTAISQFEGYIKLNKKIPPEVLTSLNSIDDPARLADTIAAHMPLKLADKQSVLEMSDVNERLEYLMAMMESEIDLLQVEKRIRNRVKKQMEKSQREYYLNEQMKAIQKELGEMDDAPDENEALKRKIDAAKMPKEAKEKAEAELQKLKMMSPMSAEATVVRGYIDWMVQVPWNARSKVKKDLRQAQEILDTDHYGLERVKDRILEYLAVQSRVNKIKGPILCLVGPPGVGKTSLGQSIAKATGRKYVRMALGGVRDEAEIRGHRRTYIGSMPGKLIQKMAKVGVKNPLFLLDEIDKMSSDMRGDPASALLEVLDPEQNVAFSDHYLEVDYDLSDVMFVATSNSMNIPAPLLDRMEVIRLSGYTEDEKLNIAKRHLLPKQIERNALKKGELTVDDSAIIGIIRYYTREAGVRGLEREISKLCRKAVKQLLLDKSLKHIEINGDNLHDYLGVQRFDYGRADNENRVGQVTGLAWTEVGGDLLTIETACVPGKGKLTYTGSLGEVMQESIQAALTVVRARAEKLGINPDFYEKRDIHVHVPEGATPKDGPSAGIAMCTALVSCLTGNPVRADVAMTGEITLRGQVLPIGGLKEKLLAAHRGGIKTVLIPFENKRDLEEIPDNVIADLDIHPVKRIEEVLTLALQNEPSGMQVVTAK
Keap1-Nrf2 PPI – Keap1-Nrf2 (human) interaction inhibition; inhibition, % at 9.4 µM; 340,000 compounds, 0.15% hits; AID 504523; Q14145; Keap1 Kelch-Nrf2 peptide fluorescence polarization, 1536-well; in the data active means inhibition above about 12%;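 further: human Keap1 Kelch domain with fluorescein labeled Nrf2 9mer peptide probe; 0% = neutral control wells and 100% = peptide positive control; higher means more block of Keap1 binding to Nrf2 peptide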
C-LANA FP – KSHV C-LANA DNA binding inhibition | 340,000 compounds, 0.078% hits | AID 504423 | MBP-C-LANA/FAM-LBS DNA binding, fluorescence polarization | inhibition, % at 9 µM;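 active means highest replicate inhibition at or above 60% at 9 µM, even if other replicates fall short; inactive means all replicates below 60% inhibition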;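 further: 0% = neutral control wells and 100% = 4 µM acridine orange control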
RTF Ca sens inh – cardiac RTF calcium desensitization; P19429+P45379; IANBD-labeled cardiac RTF, Ca2+ fluorescence; inhibition, % at 7.15 µM; 340,000 compounds, 0.12% hits;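 active means inhibition above the mean inhibition of all tested compounds plus 3 SD, cut at about 17% in these data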;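 further: assay run at fixed EC70 calcium of 1.6 mM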
RTF Ca sens act – increases calcium sensitivity of human cardiac regulated thin filaments; P19429+P45379; IANBD-labeled TnC RTF fluorescence at EC20 calcium; 0% EC20 calcium, 100% full calcium; activation, % at 7.2 µM; 340,000 compounds, 0.24% hits; AID 493008;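 active means activation above the mean over all tested compounds plus 3 SD, cut at about 30% in these data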;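 further: rise in fluorescence read as greater calcium sensitivity of cardiac thin filaments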
Keap1 Kelch bind – binders of human Keap1 Kelch domain | shares compounds with Keap1-Nrf2 PPI | Keap1 Kelch thermal shift, delta Tm; hits give high values | max delta Tm, degrees C | 400 compounds, 8% hits | AID 651823; in the data active means max delta Tm above about 0.48 degrees C
Dye-only ctr – counter-screen for Keap1 thermal shift hits: dye-only artifacts; shares compounds with Keap1-Nrf2 PPI; Sypro Orange dye-only thermal melt, no protein, delta Tm; top dose 26 µM; delta Tm, degrees C (no concentration beside the values); 140 tested, under 10 active; AID 651858;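 active means at highest dose tested, delta Tm positive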
The depositor's hits bear a star; / = no result shown; ! = not active in a repeat.

SMILES	eLon inh	Keap1-Nrf2 PPI	C-LANA FP	RTF Ca sens inh	RTF Ca sens act	Keap1 Kelch bind	others
O=Cc1ccc(N2CCCC2)o1	-2	-4	0	3	-1	/
CN(C)/C=N/c1cc(=O)[nH]c(=O)n1CC1CC1	-3	-4	0	-1	8	/
O=C1c2cccc3c(N4CCCCC4)ccc(c23)C(=O)N1c1ccccc1O	-59	16*	41	-118	73*	-0.13
CC[C@H](C)[C@H](NC(=O)OCc1ccccc1)C(=O)OCC(=O)N1CCN(c2ccc(F)cc2)CC1	-6	26*	13	-11	3	-0.12	Dye-only ctr=-26
O=C(CN1C(=O)NC2(CCCC2)C1=O)Nc1ccc(C(F)(F)F)cc1	-6	12*	-2	3	-7	-0.12
COC(=O)[C@@]1(C(C)C)N=C(c2cc(OC)c(OC)c(OC)c2)[C@]2(O1)C(=O)N(Cc1ccc(OC)cc1)c1ccc(Br)cc12	-3	/	/	/	/	/
CNC(=S)Nc1cccc(C(=O)OC)c1	3	41*	/	/	/	-0.03	Dye-only ctr=-28
O=C(CNC(=O)C1CC(=O)N(c2cccc3ccccc23)C1)Nc1ccccc1Br (stereo unspecified)	-6	-3	0	-2	-2	/
CCOCCCn1c(=NC(=O)c2cccs2)c(C#N)cc2c(=O)n3ccccc3nc21	0	23*	30	-21	10	-0.12
CN(N=Nc1ccc([N+](=O)[O-])cc1)c1ccccc1	1	113*	101*	-8	511*	0
CC(=O)Nc1ccc(-c2ccnc3c2CC(C)(C(=O)Nc2ccc(C(C)C)cc2)O3)cc1 (stereo unspecified)	0	/	/	/	/	/
O=S(=O)(c1ccc(SCc2ccccc2F)nc1)N1CCCC1	-4	-1	0	1	-2	/
CC(=O)Nc1cccc(NC(=O)c2cccc(-c3ccc(O)cc3)c2)c1	-4	-5	0	-10	7	/
CN1CCC2(CC1)C1CN(C)CC=C1C(C#N)=C(N)C2(C#N)C#N (stereo unspecified)	0	14*!	40	-44	37*	-0.14
CC(=O)Nc1ccc(S(=O)(=O)N2CCC(N3CCCCCC3)CC2)cc1	-4	-6	-3	-7	0	/
CC(=O)Nc1ccc2c(c1)N(C(=O)CN(C)C)c1ccccc1CC2	4	123*	27	1	3	-0.18
C=CCn1cccc(C(=O)Nc2ccc(OC)c(Cl)c2)c1=O	-1	48*	-2	-8	32*	-0.06
CCOC(=O)C1CCN(C(=O)C2CCN(c3nn4c(=O)cc(C)nc4s3)CC2)CC1	-12	-2	1	6	-1	/
Cc1nn(C)cc1S(=O)(=O)N1CCN(Cc2ccccc2Cl)CC1	-10	-4	1	-3	1	/
CCC(C)(C)n1nnnc1C(c1cc2ccc(OC)cc2[nH]c1=O)N1CCc2ccccc2C1 (stereo unspecified)	-5	9.6*	35	-1	-1	-0.13	Dye-only ctr=-24
COc1cccc(NC(=O)CN(C)CC(=O)NCc2ccco2)c1	5	24*	81*	3	-7	-0.07	Dye-only ctr=-22
COCCCn1c(=NC(=O)c2ccccc2)c(C#N)cc2c(=O)n3cccc(C)c3nc21	84*	14*	5	-19	11	0.04
Cc1cccc(N(CC(=O)Nc2cccnc2)S(C)(=O)=O)c1	-3	-1	0	5	-2	/
O=C(COc1ccc(Br)cc1)Nc1ccc(N2CCOCC2)cc1N1CCOCC1	-2	-3	1	-8	1	/
O=C(CSc1nnc(-c2ccccc2F)o1)Nc1ccc(N2CCOCC2)cc1	-6	-2	-1	2	-1	/
SMILES	eLon inh	Keap1-Nrf2 PPI	C-LANA FP	RTF Ca sens inh	RTF Ca sens act	Keap1 Kelch bind	others
CS(=O)(=O)N1CCCC(C(=O)Nc2ccc(F)c(F)c2)C1 (stereo unspecified)	2	42*	17	-11	14	-0.08	Dye-only ctr=-27
CCOC(=O)C(=C1Nc2ccccc2N1)n1c(-c2cnccn2)nc2ccccc21	-6	/	/	/	/	/
N/C(Cc1cccc2ccccc12)=N\O	10	17*	/	-13	13	-0.14	Dye-only ctr=-22
Cc1cnc(NC(=O)Cc2ccc(S(=O)(=O)N3CCOCC3)s2)s1	20	13*	8	-5	5	-0.11
O=C(O)CCNc1ccc(NCCC(=O)O)c2c1C(=O)c1ccccc1C2=O	26	13*	55	-22	7	0.63*	Dye-only ctr=-26
CCCN1CCc2c(sc(NC(=O)C3CCN(S(=O)(=O)c4cccs4)CC3)c2C(N)=O)C1	-5	6	0	6	-5	/
COc1ccc(CCNC(=O)CN2C(=O)CSc3ccc(S(=O)(=O)N4CCOCC4)cc32)cc1OC	1	-1	2	-5	-4	/
CCOCCCn1c(=NC(=O)c2cccs2)c(C#N)cc2c(=O)n3cccc(C)c3nc21	13	13*	14	-16	22	0.24
CCc1ccc(OCC(=O)c2c(O)c3ccccc3oc2=O)cc1	0	1	0	0	3	/
Cc1ccccc1NC(=O)c1sc(NC(=O)C2CC2)nc1C	-8	28*	12	-2	2	0.01
O=C1C(Cl)=C(NCc2ccco2)C(=O)c2ccccc21	-5	-1	4	-3	-3	/
CC1(C)CC(=O)C2=C(C1)OC(N)=C(C#N)C2c1ccccc1[N+](=O)[O-] (stereo unspecified)	22	25*	20	-16	14	-0.11
COC(=O)c1ccc(OC(=O)CN2C(=O)c3ccccc3C2=O)cc1	-2	57*	25	-6	-2	-0.1
N#Cc1ccccc1OCCOCCNC1CCCC1	-1	4	-1	-15	-4	/
CC(C)(C)NC(=O)CN1C(=O)c2cccc3cccc1c23	-3	/	/	/	/	/
O=C(CN1CCN(C(=O)CNC(=O)c2ccc3c(c2)OCO3)CC1)Nc1ccc(F)cc1	1	62*	/	-24	10	-0.08
O=C(NCc1ccccc1)c1cccc(COc2ccc3c(c2)CCC3)c1	3	-1	0	-9	1	/
C=CCn1ccc(=NC=C(C#N)C#N)c2ccccc21	-23	130*	24	-9	4	-0.04
CC(C)C[C@H]1COc2cc(N3CC[C@H](O)C3)ccc2S(=O)(=O)N1	-8	/	/	/	/	/
COc1cc(Cl)c(C)cc1NCC(=O)Nc1cccc(S(=O)(=O)N2CCCC2)c1	0	28*	15	-4	12	-0.1	Dye-only ctr=-27
Cc1cc(C)n(Cc2ccc(C(=O)O)cc2)n1	-5	-2	1	0	-1	/
Cc1cn([C@H]2C[C@H](O)[C@@H](CNC(=O)c3ccccn3)O2)c(=O)[nH]c1=O	0	/	/	/	/	/
CN(C)c1ccc(/C=N/NC(=O)CCC(=O)NCc2ccccc2)cc1	10	53*	5	1	-1	-0.19
CCOc1ccccc1O[C@H](c1ccccc1)[C@H]1CNCCO1	37	-3	0	0	1	/
CCN(c1ccccc1)S(=O)(=O)c1cccc(C(=O)NCCOc2ccccc2OC)c1	5	2	0	-5	-3	/
